In PubChem BioAssay (EPA / NIEHS):
Several values for one entry are separate records, joined by “and”; a condition that tells them apart may be missing. Equal entries are not always repeated. Inconclusive results are not listed. Some structures have more than one record in an assay (separate samples or runs), and their calls can disagree. Activity calls are given as the source filed them. How the source made its calls, unless noted: active means hit-call score of the fitted dose curve at least 0.9, where 1 is the maximum; inactive means score below 0.9.

How the values were obtained:
[1] = read-out: Phosphatase and tensin (PTEN), PTEN (gene 5728); test: LTEA_HepaRG_PTEN: Life Technologies and Expression Analysis (LTEA) Assay for Phosphatase and tensin (PTEN) using HepaRG (AID 2283523); details: mRNA level, 48 h; actives raise or lower the signal
In short: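 Read-out is PTEN transcript level by multiplexed TaqMan qRT-PCR after 48 h chemical treatment of human HepaRG cultures in serum-free induction medium. Concentrations spanned 100 uM downward in half-log steps, 0.5% DMSO throughout; activity fitted in both directions against vehicle.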

[2] = read-out: solute carrier (SLC22A1), SLC22A1 (gene 6580); test: LTEA_HepaRG_SLC22A1: Life Technologies and Expression Analysis (LTEA) Assay for solute carrier (SLC22A1) using HepaRG (AID 2283524); details: mRNA level, 48 h; actives raise or lower the signal
In short: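 HepaRG (human liver line), 48 h dosing in serum-free induction medium; 8 conc., half-log down from 100 uM, 0.5% DMSO vehicle, duplicates. Endpoint: SLC22A1 mRNA, qRT-PCR, housekeeping-normalized; gain/loss fit vs DMSO.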

[3] = read-out: Pyruvate Dehydrogenase Kinase 4 (PDK4), PDK4 (gene 5166); test: LTEA_HepaRG_PDK4: Life Technologies and Expression Analysis (LTEA) Assay for Pyruvate Dehydrogenase Kinase 4 (PDK4) using HepaRG (AID 2283525); details: mRNA level, 48 h; actives raise or lower the signal
In short: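 In this multiplexed human HepaRG expression assay, cells are treated 48 h with test chemicals across an eight-point range starting at 100 uM. PDK4 mRNA changes, normalized to ACTB/GAPDH/POLR2A, are fitted in both directions relative to vehicle.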

[4] = read-out: Nuclear factor erythroid 2-related factor 2 (Homo sapiens) (UniProt Q16236); test: LTEA_HepaRG_NFE2L2: Life Technologies and Expression Analysis (LTEA) Assay for Nuclear factor erythroid 2-related factor 2 (NFE2L2) Transcription Factor using HepaRG (AID 2283527); details: mRNA level, 48 h; actives raise or lower the signal
In short: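 Transcript level of NFE2L2 is the read-out, measured by microfluidic TaqMan qRT-PCR and normalized to three housekeeping genes. Human HepaRG cultures received test chemical for 48 h at up to 100 uM in half-log steps. Gain or loss of signal is fitted relative to 0.5% DMSO.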

[5] = read-out: Signal transducer and activator of transcription 3 (Homo sapiens) (UniProt P40763); test: LTEA_HepaRG_STAT3: Life Technologies and Expression Analysis (LTEA) Assay for Signal transducer and activator of transcription (STAT3) using HepaRG (AID 2283529); details: mRNA level, 48 h; actives raise or lower the signal
In short: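 Read-out is STAT3 mRNA level by qRT-PCR, normalized to three housekeeping genes, in human HepaRG liver cells treated for 48 h. Concentrations ran from 100 uM downward in half-log steps; curves were fitted for gain or loss relative to 0.5% DMSO.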

[6] = read-out: solute carrier (SLCO1B1), SLCO1B1 (gene 10599); test: LTEA_HepaRG_SLCO1B1: Life Technologies and Expression Analysis (LTEA) Assay for solute carrier (SLCO1B1) using HepaRG (AID 2283530); details: mRNA level, 48 h; actives raise or lower the signal
In short: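 Differentiated human HepaRG cells, plated 48 h, switched to serum-free induction medium and exposed in duplicate for 48 h to 8 half-log concentrations (top 100 uM) in 0.5% DMSO. SLCO1B1 mRNA by TaqMan qRT-PCR, normalized to ACTB/GAPDH/POLR2A.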

[7] = read-out: sulfotransferase 2A1 (SULT2A1), SULT2A1 (gene 6822); test: LTEA_HepaRG_SULT2A1: Life Technologies and Expression Analysis (LTEA) Assay for sulfotransferase 2A1 (SULT2A1) using HepaRG (AID 2283531); details: mRNA level, 48 h; actives raise or lower the signal
In short: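 Differentiated human HepaRG cells in serum-free induction medium were exposed for 48 h to eight half-log concentrations (top 100 uM, 0.5% DMSO). SULT2A1 mRNA was measured by qRT-PCR, normalized to ACTB, GAPDH and POLR2A, and fitted bidirectionally against DMSO.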

[8] = read-out: Transforming Growth Factor (TGFA), TGFA (gene 7039); test: LTEA_HepaRG_TGFA: Life Technologies and Expression Analysis (LTEA) Assay for Transforming Growth Factor (TGFA) using HepaRG (AID 2283532); details: mRNA level, 48 h; actives raise or lower the signal
In short: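 HepaRG (human liver line), 48 h exposure, 8 conc. half-log down from 100 uM, 0.5% DMSO vehicle, duplicates; serum-free induction medium. TGFA mRNA by TaqMan qRT-PCR, ACTB/GAPDH/POLR2A normalization; gain/loss fit vs DMSO.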

[9] = read-out: Transforming Growth Factor (TGFB1), TGFB1 (gene 7040); test: LTEA_HepaRG_TGFB1: Life Technologies and Expression Analysis (LTEA) Assay for Transforming Growth Factor (TGFB1) Transporter using HepaRG (AID 2283533); details: mRNA level, 48 h; actives raise or lower the signal
In short: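 Differentiated human HepaRG cells in serum-free induction medium were exposed in duplicate for 48 h to eight concentrations (top 100 uM, half-log steps, 0.5% DMSO). TGFB1 mRNA was quantified by qRT-PCR, normalized to ACTB, GAPDH, POLR2A, and fitted bidirectionally against DMSO.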

[10] = read-out: TIMP1, TIMP1 (gene 7076); test: LTEA_HepaRG_TIMP1: Life Technologies and Expression Analysis (LTEA) Assay for TIMP1 using HepaRG (AID 2283534); details: mRNA level, 48 h; actives raise or lower the signal;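 further: TaqMan qRT-PCR signal normalized to ACTB GAPDH and POLR2A housekeeping genes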
In short: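 Differentiated human HepaRG cells in serum-free induction medium were exposed 48 h to chemicals (8 half-log concentrations, top 100 uM, 0.5% DMSO). TIMP1 mRNA was quantified by TaqMan qRT-PCR, normalized to ACTB/GAPDH/POLR2A; bidirectional fit versus DMSO.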

[11] = read-out: Tumor necrosis factor receptor 1 (TNFRSF1A), TNFRSF1A (gene 7132); test: LTEA_HepaRG_TNFRSF1A: Life Technologies and Expression Analysis (LTEA) Assay for Tumor necrosis factor receptor 1 (TNFRSF1A) using HepaRG (AID 2283535); details: mRNA level, 48 h; actives raise or lower the signal
In short: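 Differentiated human HepaRG cells were exposed in duplicate for 48 h in serum-free induction medium to eight concentrations (top 100 uM, half-log steps, 0.5% DMSO). TNFRSF1A mRNA was quantified by qRT-PCR, normalized to ACTB, GAPDH and POLR2A, then fitted bidirectionally against DMSO.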

[12] = read-out: Thyroid Hormone Responsive (THRSP), THRSP (gene 7069); test: LTEA_HepaRG_THRSP: Life Technologies and Expression Analysis (LTEA) Assay for Thyroid Hormone Responsive (THRSP) using HepaRG (AID 2283536); details: mRNA level, 48 h; actives raise or lower the signal
In short: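 mRNA induction or loss relative to 0.5% DMSO vehicle was fitted bidirectionally across an eight-point curve whose highest exposure was 100 uM. Human HepaRG liver cells received chemicals in duplicate over 48 h before RNA extraction.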

[13] = read-out: UDP glucuronosyltransferase (UGT1A1), UGT1A1 (gene 54658); test: LTEA_HepaRG_UGT1A1: Life Technologies and Expression Analysis (LTEA) Assay for UDP glucuronosyltransferase (UGT1A1) using HepaRG (AID 2283538); details: mRNA level, 48 h; actives raise or lower the signal
In short: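 Readout is UGT1A1 transcript level by qRT-PCR, normalized to three housekeeping genes, after 48 h chemical treatment of HepaRG cells. Concentrations ran from 100 uM down in half-log steps with 0.5% DMSO, and gain or loss relative to DMSO was fitted.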

[14] = read-out: UDP glucuronosyltransferase (UGT1A6), UGT1A6 (gene 54578); test: LTEA_HepaRG_UGT1A6: Life Technologies and Expression Analysis (LTEA) Assay for UDP glucuronosyltransferase (UGT1A6) using HepaRG (AID 2283539); details: mRNA level, 48 h; actives raise or lower the signal
In short: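 Human HepaRG cells were dosed for 48 h in serum-free induction medium with 0.5% DMSO vehicle, eight-point half-log series from 100 uM, in duplicate. UGT1A6 mRNA was measured by qRT-PCR, normalized to ACTB, GAPDH, POLR2A, and fitted bidirectionally against DMSO.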

[15] = read-out: X-box binding protein 1 (XBP1), XBP1 (gene 7494); test: LTEA_HepaRG_XBP1: Life Technologies and Expression Analysis (LTEA) Assay for X-box binding protein 1 (XBP1) using HepaRG (AID 2283540); details: mRNA level, 48 h; actives raise or lower the signal
In short: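 Differentiated human HepaRG cells in serum-free induction medium were exposed in duplicate for 48 h to eight half-log concentrations up to 100 uM in 0.5% DMSO. XBP1 mRNA was quantified by qRT-PCR, normalised to ACTB, GAPDH and POLR2A, with bidirectional fitting against DMSO.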

[16] = LTEA_HepaRG_LDH_cytotoxicity: Cytotoxicity Assessment in the Life Technologies and Expression Analysis (LTEA) Assay (AID 2283563; active means hit-call score of the fitted dose curve at least 0.9, where 1 is the maximum;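 on AC50: LDH activity released into spent culture medium as a marker of cell death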)
In short: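 Differentiated human HepaRG cells, plated 48 h beforehand, were switched to serum-free induction medium and exposed for 48 h to eight half-log concentrations (top 100 uM) in 0.5% DMSO. LDH was measured in spent medium; activity was fitted relative to DMSO vehicle.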

[17] = ATG_XTT_Cytotoxicity: Cytotoxicity Assessment in the Attagene TRANS-FACTORIAL HepG2 Assay (AID 2283584; active means hit-call score of the fitted dose curve at least 0.9, where 1 is the maximum)
In short: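 HepG2 human liver cells, transiently transfected with multiple GAL4-UAS reporter units, were dosed and read at 24 h by XTT as cell number. Loss of signal was fitted relative to DMSO negative control baseline.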

[18] = target: Cellular tumor antigen p53 (Homo sapiens) (UniProt P04637); test: TOX21_p53_BLA_p2_ratio: Tox21 HCT-116 p53 Agonism Beta-lactamase Assay, Ratio, Phase 2 (AID 2283592; active means hit-call score of the fitted dose curve at least 0.9, where 1 is the maximum)
In short: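 HCT116 cells carrying a p53-responsive beta-lactamase reporter were plated, incubated 5 h at 37C, then dosed with compounds in DMSO (217-fold dilution) for 16 h. CCF4-AM substrate was added for 2 h at room temperature; the 460/530 nm emission ratio gave gain-of-signal activity relative to DMSO.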

[19] = read-out: succinate dehydrogenase complex iron sulfur subunit B (SDHB), SDHB (gene 6390); test: LTEA_HepaRG_SDHB: Life Technologies and Expression Analysis (LTEA) Assay for succinate dehydrogenase complex iron sulfur subunit B (SDHB) using HepaRG (AID 2283528); details: mRNA level, 48 h; actives raise or lower the signal
In short: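 HepaRG, 48 h exposure, 8-pt half-log series from 100 uM in 0.5% DMSO, duplicates. Readout: SDHB mRNA by Fluidigm qRT-PCR vs housekeeping genes; bidirectional fit relative to DMSO.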

Measured: AC50

Sequence of Nuclear factor erythroid 2-related factor 2 (Homo sapiens) (Q16236 whole entry, looked up): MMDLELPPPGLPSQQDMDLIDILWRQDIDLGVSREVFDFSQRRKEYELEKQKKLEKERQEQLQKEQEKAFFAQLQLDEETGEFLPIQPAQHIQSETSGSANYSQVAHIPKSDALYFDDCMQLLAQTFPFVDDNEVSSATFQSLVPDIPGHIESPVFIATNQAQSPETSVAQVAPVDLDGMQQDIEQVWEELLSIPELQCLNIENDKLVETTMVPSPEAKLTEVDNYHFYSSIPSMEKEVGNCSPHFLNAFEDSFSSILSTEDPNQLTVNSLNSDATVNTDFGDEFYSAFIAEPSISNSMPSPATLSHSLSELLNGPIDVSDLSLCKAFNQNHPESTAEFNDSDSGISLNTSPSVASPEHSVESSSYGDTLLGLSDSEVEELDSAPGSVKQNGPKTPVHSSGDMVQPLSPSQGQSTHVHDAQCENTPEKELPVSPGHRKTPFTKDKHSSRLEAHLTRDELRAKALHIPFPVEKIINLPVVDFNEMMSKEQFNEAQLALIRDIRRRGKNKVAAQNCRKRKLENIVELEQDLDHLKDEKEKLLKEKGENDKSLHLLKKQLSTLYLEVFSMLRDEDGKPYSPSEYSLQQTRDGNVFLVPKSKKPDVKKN
Sequence of Signal transducer and activator of transcription 3 (Homo sapiens) (P40763 whole entry, looked up): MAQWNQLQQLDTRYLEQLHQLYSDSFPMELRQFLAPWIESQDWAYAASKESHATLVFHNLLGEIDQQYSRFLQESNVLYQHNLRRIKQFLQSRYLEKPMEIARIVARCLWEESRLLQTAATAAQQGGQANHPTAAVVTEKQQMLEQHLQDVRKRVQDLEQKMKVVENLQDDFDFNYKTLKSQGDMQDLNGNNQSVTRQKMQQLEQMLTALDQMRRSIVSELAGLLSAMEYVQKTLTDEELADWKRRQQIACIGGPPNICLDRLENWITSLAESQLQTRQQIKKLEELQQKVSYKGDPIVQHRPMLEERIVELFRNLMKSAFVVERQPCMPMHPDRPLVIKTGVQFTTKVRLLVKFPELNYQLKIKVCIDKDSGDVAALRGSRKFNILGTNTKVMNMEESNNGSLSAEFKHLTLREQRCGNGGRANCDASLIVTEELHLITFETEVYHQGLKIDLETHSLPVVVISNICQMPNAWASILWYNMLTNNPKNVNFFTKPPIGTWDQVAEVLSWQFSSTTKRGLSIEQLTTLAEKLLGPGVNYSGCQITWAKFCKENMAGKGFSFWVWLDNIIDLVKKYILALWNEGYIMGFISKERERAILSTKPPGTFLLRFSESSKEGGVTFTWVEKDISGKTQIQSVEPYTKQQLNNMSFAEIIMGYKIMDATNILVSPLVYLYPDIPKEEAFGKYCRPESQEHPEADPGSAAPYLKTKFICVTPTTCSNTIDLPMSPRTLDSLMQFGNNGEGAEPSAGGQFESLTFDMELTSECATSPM
Sequence of Cellular tumor antigen p53 (Homo sapiens) (P04637 whole entry, looked up): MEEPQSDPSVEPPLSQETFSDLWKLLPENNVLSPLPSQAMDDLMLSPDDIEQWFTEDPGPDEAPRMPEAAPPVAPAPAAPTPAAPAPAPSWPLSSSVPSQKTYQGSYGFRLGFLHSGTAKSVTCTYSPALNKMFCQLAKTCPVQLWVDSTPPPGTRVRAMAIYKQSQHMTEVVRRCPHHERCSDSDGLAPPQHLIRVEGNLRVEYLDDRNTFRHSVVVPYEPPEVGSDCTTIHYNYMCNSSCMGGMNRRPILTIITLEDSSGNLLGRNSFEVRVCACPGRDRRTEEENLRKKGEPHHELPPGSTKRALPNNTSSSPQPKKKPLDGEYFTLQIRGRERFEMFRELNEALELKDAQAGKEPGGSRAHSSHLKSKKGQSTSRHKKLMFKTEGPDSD

CC1(C)C(C=C(Cl)Cl)C1C(=O)OC(C#N)c1ccc(F)c(Oc2ccccc2)c1 (stereo unspecified)
active: [3] 50 µM | [4] 50 µM | [7] 50 µM | [13] 10.2 µM
not listed: [19]
inactive: all other assays above

CCCN(CCC)c1c([N+](=O)[O-])cc(C(F)(F)F)cc1[N+](=O)[O-]
active: [13] 29.2 µM
not listed: [1] | [17] | [18] | [19]
inactive: all other assays above

Oc1ccc(Cl)cc1Cc1ccccc1
active: [2] 91.8 µM and 91.6 µM | [3] 76.8 µM and 83.6 µM | [6] 81.5 µM | [12] 78.1 µM and 50.5 µM and 87.7 µM | [14] 81.1 µM | [16] 91.5 µM and 93.3 µM and 94.7 µM | [18] 85 µM and 57.2 µM
inactive: [2] | [3] | [4] | [19] | [5] | [6] | [7] | [8] | [9] | [10] | [11] | [13] | [14] | [15] | [17] | [18]
